Cruzain Triton = cruzain (T. cruzi) inhibition with detergent; Potency, µM, for the others: max response, negative = inhibition, usual class: inhibitors; P25779; actives 0.43% (n = 200,000); purified cruzain, Z-FR-AMC fluorescence, 0.01% Triton;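 note: plate controls were neutral wells for no effect and buffer without enzyme for full effect; nearly all actives have a fitted effect of over 40% in size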
Target sequence (P25779 123-467 limits assumed): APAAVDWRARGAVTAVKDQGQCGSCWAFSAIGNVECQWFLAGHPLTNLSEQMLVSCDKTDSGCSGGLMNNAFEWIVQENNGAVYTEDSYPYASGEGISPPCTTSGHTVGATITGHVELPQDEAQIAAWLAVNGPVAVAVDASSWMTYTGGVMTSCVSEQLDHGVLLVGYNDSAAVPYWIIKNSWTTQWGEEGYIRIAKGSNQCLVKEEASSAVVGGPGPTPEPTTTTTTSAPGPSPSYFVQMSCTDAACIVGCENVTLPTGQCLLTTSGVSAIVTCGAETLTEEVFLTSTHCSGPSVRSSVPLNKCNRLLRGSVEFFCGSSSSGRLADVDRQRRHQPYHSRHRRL
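Cruzain (1.5 nM) preincubated 15 min at RT with compound in 100 mM sodium acetate pH 5.5, 5 mM DTT, 0.01% Triton X-100. Reaction started with 2 uM Z-FR-AMC; AMC fluorescence (ex 360/em 450 nm) change over 60 s gave rate.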
Cruzain inh noDet = inhibitors of Trypanosoma cruzi cruzain without detergent; P25779; purified cruzain, Z-FR-AMC fluorescence, no detergent; Potency, µM, for inactives: max response, negative = inhibition, most hits filed as inhibitors; actives 2.3% (n = 200,000);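 note: plate controls were enzyme without inhibitor for no effect and buffer without enzyme for full effect; nearly all actives have a fitted effect of over 40% in size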
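Detergent-free condition (0.00005% Triton X-100) in acetate buffer pH 5.5 with DTT. 1.5 nM enzyme and compound were pre-mixed 15 min, then 2 uM Z-FR-AMC substrate added; reaction progress from fluorescence change between first and third reads (60 s).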
Giardia FBPA inh = Giardia lamblia aldolase inhibition | A8B2U2 | purified Giardia FBPA | Potency, µM (series often up to 59.6 µM), for the others: top-dose activity, negative = inhibition, actives largely listed as inhibitors | actives 0.71% (n = 290,000) | AID 2451; note: nearly all actives have a fitted effect of over 55% in size
Target sequence (A8B2U2 whole entry, looked up): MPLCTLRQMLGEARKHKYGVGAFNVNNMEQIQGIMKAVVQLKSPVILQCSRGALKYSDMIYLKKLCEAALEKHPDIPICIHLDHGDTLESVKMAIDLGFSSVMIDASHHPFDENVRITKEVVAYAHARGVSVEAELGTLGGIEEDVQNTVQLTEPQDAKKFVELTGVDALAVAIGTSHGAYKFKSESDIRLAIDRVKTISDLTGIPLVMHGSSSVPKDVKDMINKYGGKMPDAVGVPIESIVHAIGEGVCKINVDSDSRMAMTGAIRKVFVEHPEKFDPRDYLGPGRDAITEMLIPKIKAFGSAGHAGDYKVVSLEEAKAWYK
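Giardia FBPA (40 nM reagent) was preincubated 10 min at RT with compound (up to 57.5 uM final), then substrate plus GAPDH/TPI/NAD/arsenate coupling system with diaphorase/resazurin was added; resorufin fluorescence (525/598 nm) was read after 20 min.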
Papain counter = counter-screen for cruzain inhibitors: papain inhibition; actives 41% (n = 410); shares compounds with Cruzain Triton; Potency, µM, inactives show max response, negative = inhibition, usual class: inhibitors; AID 2161; purified papain, Z-FR-AMC fluorescence cleavage;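 note: 0% = no-compound wells and -100% = no-enzyme wells; nearly all actives have a fitted effect of over 35% in size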
The depositor's hits bear a star; ? = inconclusive; / = not tested or not shown; [ ] = another dose, or the depositor's remark. Only a selection was taken, and hits are over-represented in it overall. Calls come from the whole dose curve; as a rule, active = well fitted curve in the direction sought with a large enough effect; inconclusive = small, poorly fitted or top-dose-only effect, or another doubt; inactive = no such curve, though single readings can be large; an effect the other way counts as inactive or inconclusive. Unless noted, % is set by controls: 0 for no effect and ±100 for the full control effect; potency is the fitted concentration of half-maximal effect.

SMILES	Cruzain Triton	Cruzain inh noDet	Giardia FBPA inh	Papain counter
COc1ccc(-n2c(C)cc(C(=O)COC(=O)c3cc(NC(=O)c4cccs4)c(OC)c(OC)c3)c2C)cc1	1%	?	10%	/
CCOc1ccc(NC(=O)C2CC(=O)N(CC)C(=Nc3ccc4c(c3)OCO4)S2)cc1 (stereo not drawn)	-3%	-10%	2%	/
CCc1ccc(OCCCn2c(CCNC(=O)C3CCCCC3)nc3ccccc32)cc1	/	/	/	16µM*
COc1ccc(OCCOCCOc2ccc(C)cc2[N+](=O)[O-])cc1	-7%	-2%	-7%	/
COc1ccc(CNC(=O)Cn2nc(N3CCN(c4ccccc4)CC3)ccc2=O)c(OC)c1	-1%	?	/	/
Cc1cc(C)cc(NC(=S)Nc2ccc(Cl)c(Cl)c2)c1	/	/	-20%	/
Cc1ccccc1NC(=O)N1CCc2c(sc3c2CCCC3)C1c1ccccc1 (stereo not drawn)	0%	?	/	/
CCN1CCCC1CNc1ncnc2c1[nH]c1ccc(Cl)cc12 (stereo not drawn)	25µM*	16µM*	3%	-3%
Cc1nc(-n2nc(C)c(Cc3ccccc3Cl)c2C)sc1C(=O)N1CCCCC1C (stereo not drawn)	-1%	-9%	/	/
Cc1ccc(-n2nc3c(N4CCC(C(=O)NCCC(C)C)CC4)nnc(C)c3c2C)cc1	0%	11%	/	/
O=C(NC(=S)Nc1cccc(Cl)c1N1CCCC1)c1ccc(-c2cccc([N+](=O)[O-])c2)o1	-3%	3.2µM*	1%	8%
C=Cc1ccc(CSc2nc(-c3ccccc3C)nc3c2Cc2c(CO)cnc(C)c2O3)cc1	-2%	7%	/	/
CCOC(=O)c1c(C)oc2c1c(C(c1cccnc1)N1CCN(C)CC1)c(O)c1ccccc12 (stereo not drawn)	-9%	16%	?	/
COc1ccc(CNC(=O)Cn2c(-c3ccccc3)cc(C(C)=O)c2C)cc1OC	1%	-3%	/	/
Nc1c(C(=O)NCCC2=CCCCC2)sc2ccc(S(=O)(=O)N3CCCCC3)cc12	3.5µM*	13µM*	-2%	-10%
CSc1nc(N(CCO)CCO)c2sc3nc(-c4ccco4)c4c(c3c2n1)CCC4	10µM*	3.2µM*	?	13µM*
Cc1ccc(C(=O)NC(=C(Cl)Cl)S(=O)(=O)c2ccc(C)cc2)cc1	-2%	11%	0%	/
O=C(CNC(=O)C1CCCCC1)OCCOc1ccccc1	/	/	/	-6%
Brc1ccccc1/C=N/Nc1ccccn1	/	/	1%	/
COc1ccc(C(=O)c2c(N)c(-c3nc(-c4ccc(OC)cc4)cs3)c3ccccn23)cc1	-2%	?	/	/
CCn1nc(-c2ccccc2)nc2c(=O)n(C)c(=O)nc1-2	2.2µM*	1.3µM*	?	4%
CCn1c(C(=O)N2CCCC(C(=O)N3CCN(c4ccccc4)CC3)C2)cc2sccc21 (stereo not drawn)	-5%	?	/	/
Cc1ccc(/C=C/c2onc(C)c2S(=O)(=O)N2CCC(C(=O)Nc3cccc(C#N)c3)CC2)cc1	-2%	-1%	/	/
Cc1cc(=O)c2c(O)c3c(O)cc(O)c4c5c(O)cc(O)c6c(O)c7c(=O)cc(C)c8c1c2c(c34)c(c65)c78	-24%	?	-28%	/
O=C(NC(=S)Nc1nc2ccccc2s1)c1cccs1	-9%	-26%	?	/
SMILES	Cruzain Triton	Cruzain inh noDet	Giardia FBPA inh	Papain counter
NC(=S)N/N=C/c1ccc(-c2cc(Cl)ccc2Cl)o1	0.71µM*	0.63µM*	-7%	4.5µM*
CCc1cccc(C)c1Nc1c(-c2ccccc2)nc2sccn12	-12%	-3%	/	/
O=C(NCc1ccc2c(c1)OCO2)c1ccc2c(c1)N(Cc1c(F)cccc1Cl)C(=O)c1ccccc1S2	-2%	10µM*	/	-3%
COC(=O)c1ccc(NC(=O)CC2C(=O)N(c3ccccc3)C(=O)N2Cc2cccs2)cc1 (stereo not drawn)	0%	-7%	/	/
O=C1C(=O)c2cccc3cccc1c23	-4%	-10%	?	/
Cc1cccc(OCCn2c(CCNC(=O)C3CCCCC3)nc3ccccc32)c1	/	/	/	-1%
c1ccc(Nc2nc(-c3ccoc3)nc3ccccc23)cc1	0%	?	-10%	/
O=C(O)c1ccc2c(c1)N(Cc1ccc(F)cc1Cl)C(=O)c1ccccc1S2	-1%	?	/	/
CCSc1nnc(NC(=O)c2ccc(Br)s2)s1	-2%	25µM*	?	14%
Nn1cnnc1	2%	-1%	/	/
N#C/C(=C/c1ccc(Cl)cc1)c1nc(-c2ccc(Br)cc2)cs1	-2%	-9%	/	/
CCn1nc(-c2ccc(C)cc2)nc2c(=O)n(C)c(=O)nc1-2	/	/	/	-3%
CCNc1nc(C#N)nc(NCC)n1	/	/	/	-8%
O=C(NCCc1nc2ccccc2n1CCCOc1ccccc1)C1CCCCC1	/	/	/	-20%
Cc1ccc(NC(=O)Cn2nnc(C(=O)Nc3ccc(F)c(Cl)c3)c2N)cc1	/	/	4%	/
CCOC(=O)N1CCC(=C2c3ccc(Cl)cc3CCc3cccnc32)CC1	-5%	?	-15%	-9%
CC1(C)Cc2c(C#N)c(N)n(-c3ccccc3)c(=S)c2CO1	/	/	-22%	/
O=C(O)CSc1nnc2c(n1)[nH]c1ccccc12	/	/	-1%	/
COc1ccc(S(=O)(=O)N2CCN(C)CC2)c2ccccc12	-2%	-1%	-21%	/
N=c1c(C(=O)NCc2ccc(F)cc2)cc2c(=O)n3ccccc3nc2n1CC1CCCO1 (stereo not drawn)	32µM*	?	1%	16µM*
COc1ccccc1N1CCN(C(=O)Cn2c(=O)nc(-c3ccccc3)c3ccccc32)CC1	-2%	-6%	/	/
COc1ccc2c3c(ccc2c1)N[C@H](C(=O)O)CC3	-4%	5%	/	/
CCCN(CCC)c1nc(N)nc(C#N)n1	/	/	/	2µM*
CC1(C)Cc2c(C#N)c(N3CCN(C(=O)c4ccco4)CC3)nc(-c3ccco3)c2CS1	28µM*	16µM*	-29%	3.5µM*
O=C(CNC(=O)C1CCCCC1)OCc1ccccc1	/	/	/	-32%
SMILES	Cruzain Triton	Cruzain inh noDet	Giardia FBPA inh	Papain counter
O=c1c(CCc2ccccc2)nc2cncnc2n1-c1ccccc1	-9%	-2%	-1%	/
Clc1ccc2[nH]c3c(NCCCN4CCOCC4)ncnc3c2c1	16µM*	13µM*	4%	4%
CCOc1ccc(CN2C(=O)C(=O)c3cccc(C)c32)cc1OC	0%	10%	/	/
COc1ccc(OCCCn2c(CCNC(=O)C3CCCCC3)nc3ccccc32)cc1	/	/	/	-9%
COc1cc(/C=C2/C(=O)NN(c3cccc(Cl)c3)C2=O)cc(OC)c1O	/	/	-18%	/
CCCCOc1ccc(N=Cc2cccs2)cc1	-2%	5%	3%	/
Cc1ccccc1-c1noc(-c2ccc(NCc3ccco3)c([N+](=O)[O-])c2)n1	-10%	13%	/	/
NC(N)=NCCC[C@H](N)C(=O)NCC(=O)N[C@@H](CC(=O)O)C(=O)O	/	/	4%	/

Assay outcomes (PubChem BioAssay)
